Among the data in PubChem BioAssay (Tox21) are Potency values, retold here.

The structures appear in SMILES notation. Several values for one entry are separate records, joined by “and”; a condition that tells them apart may be missing. Equal entries are not always repeated. Inconclusive results are not listed. Some structures have more than one record in an assay (separate samples or runs), and their calls can disagree. Activity calls are given as the source filed them. Unless noted, the call rests on the fitted dose curve.

A short description of assay [1]: Nuclear factor erythroid 2-related factor 2/antioxidant responsive element (Nrf2/ARE) small molecule agonists: qHTS cell viability counter screen in human keratinocytes (AID 1919968; active means well fitted curve in the direction sought with a large enough effect in the repeat runs; an effect the other way counts as inactive or inconclusive; further: nearly all actives have a fitted effect of over 55% in size). The essentials:
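CellTiter-Fluor fluorescence, read 1 h after reagent, gave viability in the same wells as the ARE-luciferase assay. KeratinoSens cells (1,500/well) had 23 h compound exposure at 37 C/5% CO2 following 5 h plating.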
(In qHTS, concentration-response curves come from the screen itself.)

Assay [2] is described as follows: Nuclear factor erythroid 2-related factor 2/antioxidant responsive element (Nrf2/ARE) small molecule agonists: luciferase reporter gene qHTS assay in human keratinocytes (AID 1919969). Further: nearly all actives have a fitted effect of over 35% in size. Further: potency means the concentration at half of the fitted maximal effect. A general note: A reporter such as luciferase makes a cellular process visible.
For assay [3], the target named is Gonadotropin-releasing hormone receptor (Homo sapiens) (UniProt P30968). Description: Human gonadotropin-releasing hormone receptor (GnRHR) small molecule agonists, calcium flux assay in GnRHR-HEK293 cells (AID 1920063). Further: nearly all actives have a fitted effect of over 35% in size. The method in brief:
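Agonist mode: compounds at 15 concentrations, in triplicate, went onto calcium dye-loaded GnRHR-HEK293 cells. Intracellular calcium was then followed as 480/540 nm fluorescence at 1 s intervals over 3 min.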

For assay [4], the target named is KiSS-1 receptor (Homo sapiens) (UniProt Q969F8). As to the kind of experiment: Human kisspeptin (KISS1R) small molecule agonists, calcium flux assay in KISS1R-HEK293 cells (AID 1920064; active means well fitted curve in the direction sought with a large enough effect in the repeat runs; an effect the other way counts as inactive or inconclusive). The method in brief:
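Agonist mode: intracellular calcium rise tracked at 1 s intervals over 3 min (480/540 nm) immediately after compound addition to dye-loaded KISS1R-HEK293 stable cells. Each compound tested at 15 concentrations in triplicate.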

Assay [5] is described as follows: G protein-coupled receptor (GPCR) small molecule agonists, calcium flux assay: HEK293 wild type cell line counter screen (AID 1920065). The method in brief: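 Calcium flux counter screen: compound added in agonist mode at 15 concentrations in triplicate to dye-loaded parental HEK293 cells. Fluorescence (480/540) read kinetically for 3 min; ATP served as positive control.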
(In general: Calcium flux is commonly read through the fluorescence of an indicator in the cells.)

A short description of assay [6]: p53 small molecule agonists, cell-based qHTS assay with rat liver microsomes (AID 1963578). The method in brief: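 Quantitative HTS of the Tox21 10K library: p53RE-bla cells, rat liver microsomes plus NADPH at 0.5 mg/mL final each, 16 h at 37 C, beta-lactamase fluorescence detection.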
Assay [7] is described as follows: p53 small molecule agonists, cell-based qHTS assay with rat liver microsomes: qHTS cell viability counter screen (AID 1963580). Further: nearly all actives have a fitted effect of over 45% in size. Further: potency means the concentration at half of the fitted maximal effect. The essentials: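 After the beta-lactamase ratio was read, CellTiter-Glo was added to the same wells and luminescence measured at 30 min; cells had been treated 16 h at 37 C with compounds, rat liver microsomes and NADPH (0.5 mg/mL final each).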

A short description of assay [8]: cAMP Responsive Elements (CRE) small molecule agonists, cell-based qHTS assay (AID 1963590). The essentials:
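Agonist mode: compound added to CRE-bla HEK 293T cells (2,000/well, 18 h after plating) for 3 h at 37 C/5% CO2. Reporter activity detected via FRET beta-lactamase substrate, 2 h room-temperature loading.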

Assay [9] concerns the target Beta-2 adrenergic receptor (Homo sapiens) (UniProt P07550). As to the kind of experiment: Adrenergic beta2 receptor (ADRB2) small molecule antagonists, cell-based qHTS assay (AID 1963592). Further: nearly all actives have a fitted effect of over 50% in size. Further: potency means the concentration at half of the fitted maximal effect. The essentials:
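Assay format: CHO-ADRB2 cells, 18-20hr seeding at 37C/5% CO2, then compound plus 1nM isoproterenol agonist mix for 0.5hr RT. Homogeneous time-resolved fluorescence cAMP detection after 1hr, expressed as 665/615 nm ratio.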

In assay [10] the target is D(2) dopamine receptor (Homo sapiens) (UniProt P14416). As to the kind of experiment: Dopamine D2 receptor (DRD2) small molecule agonists, cell-based qHTS assay (AID 1963594). Further: nearly all actives have a fitted effect of over 35% in size. The method in brief:
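HEK293 cells stably expressing human DRD2, pre-treated with PDE inhibitor Ro20-1724 (0.1 mM final) and compound 10 min at room temperature, then stimulated with NKH477 (200nM […]) for 30 min. cAMP read by HTRF (665/620 nm).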

Assay [11] in a line: p53 small molecule agonists, cell-based qHTS assay with human liver microsomes: qHTS cell viability counter screen (AID 1963579). Further: nearly all actives have a fitted effect of over 45% in size. Further: potency means the concentration at half of the fitted maximal effect. The essentials: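 Viability of p53RE-bla cells is measured as CellTiter-Glo luminescence following a 16 h, 37 C incubation with compound, liver microsomes from human donors and NADPH.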
Assay [12] can be described thus: p53 small molecule agonists, cell-based qHTS assay: qHTS cell viability counter screen (AID 1963581). Further: nearly all actives have a fitted effect of over 45% in size. The method in brief:
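Counter screen read by CellTiter-Glo luminescence (ATP content, 30 min at room temperature), run in the same wells as the beta-lactamase reporter read. HCT-116 p53RE-bla cells saw compounds for 16 h at 37 C.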

Assay [13] is described as follows: p53 small molecule agonists, cell-based qHTS assay (AID 1963582; active means well fitted activation curve with a large enough effect in the signal ratio in the repeat runs, not every such curve was filed as active; the % refers to the signal ratio). The essentials:
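Read-out is beta-lactamase FRET fluorescence after 2 h at room temperature with LiveBLAzer B/G substrate. p53 response element-bla cells were treated 16 h at 37 C with compounds in DMSO, added 5 h after seeding.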

Assay [14] deals with 5-hydroxytryptamine receptor 2A (Homo sapiens) (UniProt P28223). As to the kind of experiment: 5-hydroxytryptamine receptor 2A (HTR2A) small molecule antagonists, cell-based qHTS assay (AID 1963586). Further: nearly all actives have a fitted effect of over 45% in size. Further: potency means the concentration at half of the fitted maximal effect. The method in brief:
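CHO cells stably expressing human HTR2A were plated for 18 h at 37 C, then loaded with calcium dye for 1 h. Compounds were preincubated 5 min at room temperature before DOI (4 nM solution) was added. Kinetic fluorescence was read for 3 min.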

The target of assay [15] is Muscarinic acetylcholine receptor M1 (Homo sapiens) (UniProt P11229). Description: Cholinergic receptor muscarinic 1 (CHRM1) small molecule antagonists, cell-based qHTS assay (AID 1963588). Further: nearly all actives have a fitted effect of over 40% in size. The method in brief: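 Compounds were tested at 15 concentrations in three independent runs. Dye-loaded CHRM1-CHO cells were exposed 5 min at room temperature before stimulation by acetylcholine added at 50nM. Intracellular calcium was read kinetically on FDSS for 3 min.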
Chain of Muscarinic acetylcholine receptor M1 (Homo sapiens) (P11229 whole entry, looked up): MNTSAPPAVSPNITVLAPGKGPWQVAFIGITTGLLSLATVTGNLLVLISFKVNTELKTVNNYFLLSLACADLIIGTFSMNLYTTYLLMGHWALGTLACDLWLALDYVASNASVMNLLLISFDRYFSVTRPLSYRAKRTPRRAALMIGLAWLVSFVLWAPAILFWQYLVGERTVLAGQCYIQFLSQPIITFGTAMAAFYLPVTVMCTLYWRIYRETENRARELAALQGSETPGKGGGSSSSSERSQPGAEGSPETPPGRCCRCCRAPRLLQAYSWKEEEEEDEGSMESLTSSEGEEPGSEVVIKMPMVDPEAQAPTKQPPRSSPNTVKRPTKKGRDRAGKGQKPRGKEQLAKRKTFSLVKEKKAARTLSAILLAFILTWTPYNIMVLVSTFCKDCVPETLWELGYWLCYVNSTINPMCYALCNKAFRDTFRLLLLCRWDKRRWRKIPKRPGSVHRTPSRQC

Assay [16] has the same target. As to the kind of experiment: Cholinergic receptor muscarinic 1 (CHRM1) small molecule agonists, cell-based qHTS assay (AID 1963589). Further: nearly all actives have a fitted effect of over 35% in size. The method in brief: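 Agonist-mode calcium-flux screen: compounds at 15 concentrations, three independent runs, were pin-transferred onto dye-loaded human CHRM1-CHO cells. Fluorescence was then recorded kinetically every second over minutes.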

The nature of assay [17]: cAMP Responsive Elements (CRE) small molecule antagonists, cell-based qHTS assay (AID 1963591; active means well fitted inhibition curve with a large enough effect in the signal ratio in the repeat runs, not every such curve was filed as active; the % refers to the signal ratio). The method in brief: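 Antagonist mode: compounds are added alongside the adenylyl cyclase activator NKH477 (0.25 uM final) to CRE-bla HEK293T cells for 3 h. LiveBLAzer FRET substrate, 2 h at room temperature, reports bla expression.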
Assay [18] has as its target Beta-2 adrenergic receptor (Homo sapiens) (UniProt P07550). Description: Adrenergic beta2 receptor (ADRB2) small molecule agonists, cell-based qHTS assay (AID 1963593).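 Further: CHO cells stably overexpressing human ADRB2.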 The method in brief: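 CHO cells stably over-expressing ADRB2 were plated overnight at 37C, then dosed with compounds plus a stimulation mix containing 100uM IBMX and 25uM Ro-20-1724 for 0.5hr at room temperature. cAMP was measured by HTRF competition, 1hr.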

Assay [19] addresses D(2) dopamine receptor (Homo sapiens) (UniProt P14416). As to the kind of experiment: Dopamine D2 receptor (DRD2) small molecule antagonists, cell-based qHTS assay (AID 1963595; active means well fitted inhibition curve with a large enough effect in the signal ratio in the repeat runs, with a control signal flat; the % refers to the signal ratio). The method in brief: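 Stable D2 receptor HEK293 line, 24 h after seeding. Compound preincubated 10 min, then quinpirole (12 nM) with forskolin analogue NKH477 (200 nM), 30 min, room temperature. Detection by time-resolved FRET of cAMP.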

The target of assay [20] is 5-hydroxytryptamine receptor 2A (Homo sapiens) (UniProt P28223). As to the kind of experiment: 5-hydroxytryptamine receptor 2A (HTR2A) small molecule agonists, cell-based qHTS assay (AID 1963587). Further: nearly all actives have a fitted effect of over 30% in size. The method in brief:
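CHO cells stably expressing human HTR2A, plated 18 h, loaded with calcium dye 1 h at 37 C. Agonist mode: compounds added and intracellular calcium fluorescence recorded kinetically for 2 min at 1 sec intervals.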

Chain of KiSS-1 receptor (Homo sapiens) (Q969F8 whole entry, looked up): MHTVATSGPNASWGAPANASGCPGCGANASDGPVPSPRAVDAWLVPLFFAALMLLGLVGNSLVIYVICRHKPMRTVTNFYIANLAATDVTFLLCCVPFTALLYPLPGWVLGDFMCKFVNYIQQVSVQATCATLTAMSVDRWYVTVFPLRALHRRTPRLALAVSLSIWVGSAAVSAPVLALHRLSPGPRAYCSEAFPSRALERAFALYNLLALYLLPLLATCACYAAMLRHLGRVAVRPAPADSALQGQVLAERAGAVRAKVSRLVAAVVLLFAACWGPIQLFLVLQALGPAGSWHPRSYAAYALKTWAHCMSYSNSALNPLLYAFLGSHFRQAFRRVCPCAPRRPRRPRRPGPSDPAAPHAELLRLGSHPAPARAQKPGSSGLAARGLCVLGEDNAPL
Chain of Gonadotropin-releasing hormone receptor (Homo sapiens) (P30968 whole entry, looked up): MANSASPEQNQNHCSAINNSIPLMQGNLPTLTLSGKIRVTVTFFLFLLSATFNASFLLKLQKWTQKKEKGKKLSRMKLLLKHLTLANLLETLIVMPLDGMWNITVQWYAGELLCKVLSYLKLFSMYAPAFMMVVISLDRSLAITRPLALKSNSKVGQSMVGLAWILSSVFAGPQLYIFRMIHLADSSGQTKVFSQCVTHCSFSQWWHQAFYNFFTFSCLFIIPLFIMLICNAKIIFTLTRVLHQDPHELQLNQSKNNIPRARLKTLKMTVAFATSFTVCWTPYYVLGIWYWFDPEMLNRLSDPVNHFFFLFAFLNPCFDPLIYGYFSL
Chain of 5-hydroxytryptamine receptor 2A (Homo sapiens) (P28223 whole entry, looked up): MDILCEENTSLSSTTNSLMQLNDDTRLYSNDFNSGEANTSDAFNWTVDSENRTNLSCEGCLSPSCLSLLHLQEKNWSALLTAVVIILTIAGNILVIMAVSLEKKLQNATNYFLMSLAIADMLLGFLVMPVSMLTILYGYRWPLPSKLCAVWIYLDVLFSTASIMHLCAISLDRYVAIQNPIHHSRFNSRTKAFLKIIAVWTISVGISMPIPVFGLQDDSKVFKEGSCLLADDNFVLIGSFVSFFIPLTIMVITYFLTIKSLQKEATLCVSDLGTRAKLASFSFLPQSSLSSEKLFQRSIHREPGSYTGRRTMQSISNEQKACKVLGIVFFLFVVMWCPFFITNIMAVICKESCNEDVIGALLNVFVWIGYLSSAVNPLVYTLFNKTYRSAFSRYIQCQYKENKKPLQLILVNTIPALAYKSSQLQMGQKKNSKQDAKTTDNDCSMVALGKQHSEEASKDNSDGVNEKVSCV
Chain of Beta-2 adrenergic receptor (Homo sapiens) (P07550 whole entry, looked up): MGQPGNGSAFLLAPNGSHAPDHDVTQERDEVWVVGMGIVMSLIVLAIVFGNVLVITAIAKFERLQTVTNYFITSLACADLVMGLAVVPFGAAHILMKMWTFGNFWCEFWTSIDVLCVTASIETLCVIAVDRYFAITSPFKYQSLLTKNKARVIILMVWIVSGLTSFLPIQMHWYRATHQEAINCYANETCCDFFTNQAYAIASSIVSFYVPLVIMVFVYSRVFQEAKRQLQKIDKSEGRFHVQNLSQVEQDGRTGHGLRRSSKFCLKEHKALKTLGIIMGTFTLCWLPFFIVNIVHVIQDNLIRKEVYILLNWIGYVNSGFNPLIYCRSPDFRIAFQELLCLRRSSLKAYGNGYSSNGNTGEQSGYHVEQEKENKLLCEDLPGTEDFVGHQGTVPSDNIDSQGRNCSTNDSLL
Chain of D(2) dopamine receptor (Homo sapiens) (P14416 whole entry, looked up): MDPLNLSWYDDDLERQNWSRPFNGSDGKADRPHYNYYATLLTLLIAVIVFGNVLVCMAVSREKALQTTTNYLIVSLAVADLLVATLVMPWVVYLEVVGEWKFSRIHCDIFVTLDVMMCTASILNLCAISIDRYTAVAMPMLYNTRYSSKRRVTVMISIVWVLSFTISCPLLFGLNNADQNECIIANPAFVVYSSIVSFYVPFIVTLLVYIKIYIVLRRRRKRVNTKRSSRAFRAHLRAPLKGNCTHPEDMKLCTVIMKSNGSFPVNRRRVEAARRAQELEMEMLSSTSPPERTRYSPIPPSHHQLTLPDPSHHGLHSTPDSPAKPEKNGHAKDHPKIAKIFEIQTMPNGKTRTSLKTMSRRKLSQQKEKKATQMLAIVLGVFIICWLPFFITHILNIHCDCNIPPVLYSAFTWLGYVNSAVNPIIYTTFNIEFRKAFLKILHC

With `Oc1ccccc1O`, the Potency result in [1], in assay [2], in assay [3], in [4], in [5] and in assay [6] was “inactive” in each case. Further, the Potency result in assay [7], in assay [8], in assay [9] and in assay [10] was “inactive” throughout.

Turning to `N#CCc1cccc(C(F)(F)F)c1`, the Potency result in [1], in [3], in [4], in assay [5], in assay [12] and in assay [13] was “inactive” in each case. Further, the Potency entry in [14], in assay [15], in assay [16], in assay [8], in assay [17] and in assay [9] was “inactive” throughout. The Potency entry in assay [18], in [10] and in assay [19] was “inactive” throughout. The Potency in assay [2] is 68.6 µM (active); in [11], 40.8 µM (active); in [7], 45.8 µM (active).

For the molecule `CC1(C)C2=CCCC(C)(C)[C@]23CC[C@H]1C3`, the Potency entry in [1], in assay [2], in assay [3], in [4], in assay [5] and in assay [11] was “inactive” in each case. The Potency result in assay [7], in [12], in assay [13], in assay [14], in assay [20] and in assay [15] was “inactive” throughout. The Potency result in assay [16], in assay [8], in [17], in [9], in [18] and in [10] was “inactive” throughout. Besides, the Potency result in assay [19] was “inactive”.

Turning to `CN(C1CCCCC1)S(=O)(=O)c1ccccc1N`, the Potency entry in [1], in [2], in assay [3], in assay [4], in assay [5] and in [11] was “inactive” in each case. In addition, the Potency entry in [7], in [12], in assay [13], in assay [20], in assay [15] and in assay [16] was “inactive” throughout. Further, the Potency entry in assay [8], in assay [17], in [9], in assay [18] and in assay [19] was “inactive” each time. Further, in assay [14], the Potency is 37.5 µM (active).

Consider `CC/C=C\CCOC(=O)CC`, for which the Potency entry in assay [1], in assay [2], in assay [3], in assay [4], in assay [5] and in [11] was “inactive” in each case. Also, the Potency entry in assay [7], in assay [12], in assay [13], in [14], in [20] and in assay [15] was “inactive” throughout. The Potency result in [16], in assay [8], in [9], in assay [18], in [10] and in assay [19] was “inactive” each time.

As to `O=C(Nc1ccc(Cl)cc1)Nc1ccc(Cl)c(Cl)c1`, the Potency entry in assay [1], in [3], in assay [4], in assay [5], in [11] and in assay [7] was “inactive” in each case. The Potency entry in assay [12], in assay [13], in assay [14], in assay [20], in assay [16] and in assay [17] was “inactive” each time. In addition, the Potency entry in [10] was “inactive”. In addition, the Potency in assay [2] was 21.6 µM (active) and inactive; in assay [9], 68.2 µM (active) and 54.5 µM (active).

On to `CC(C)CCCCOC(=O)c1ccccc1C(=O)OCCCCC(C)C`, for which the Potency result in [1], in assay [2], in assay [3], in assay [4], in [5] and in assay [11] was “inactive” throughout. In addition, the Potency entry in assay [7], in [12], in assay [13], in assay [14], in [20] and in assay [15] was “inactive” in each case. In addition, the Potency entry in assay [16], in assay [8], in assay [17], in assay [9], in assay [18] and in assay [10] was “inactive” each time. Moreover, the Potency entry in assay [19] was “inactive”.
